Compound activity (PubChem)
Only some compounds are listed: those with a hit (about 2.8% of all), similar ones and a draw of the others.
Shn3 inh set2: Schnurri-3 reporter inhibition in Clone20 osteoblasts; inhibition, % at 12.5 µM; 0.52% of 360,000 active; Clone20 osteoblast Shn3 3'UTR firefly luciferase, 24 h;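 active = mean inhibition of at least 75% with every replicate also reaching 75%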;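 note: 0% = median of neutral control wells and 100% = pilot-screen positive control compound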
HIF-2a inh: blocks HIF-2a reporter activity | inhibition, % at 18.8 µM | 786-0 RCC cells HIF-2a reporter, luciferase luminescence, overnight | 0.72% of 360,000 active;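 active = inhibition of the luminescence signal of 40% or more relative to plate controls, in a single-dose primary screen at 18.75 µM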
TRPM1 prom inh: MITF TRPM1 promoter inhibition in SK-MEL-5 cells; SK-MEL-5 TRPM1 promoter luciferase, 24 h; inhibition, % at 12.5 µM; 0.83% of 330,000 active;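 active = mean inhibition across replicates of 60% or more, whatever share of single replicates reaches that level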
Peg3 promoter: Peg3 promoter activity inhibition; 1.7% of 360,000 active; HeLa PEG-Prom luciferase reporter, luminescence, overnight; inhibition, % at 20 µM;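 active = inhibition of at least 50% at 20 µM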
EBV LMP1 NFkB: reduces LMP1-driven NF-kappaB luciferase signal | inhibition, % at 12.5 µM | AID 504558 | 0.69% of 350,000 active | LMP1-induced NF-kappaB luciferase reporter cells, luminescence; in the data active = inhibition above about 41%;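 note: 0% = neutral control wells and 100% = reference inhibitor control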
PAX8 inh HTS: lowers PAX8-driven luciferase in RMG-I cells. AID 652154. 1.2% of 360,000 active. RMG-I TPO-luciferase reporter, SteadyGlo, 24 h. inhibition, % at 12.6 µM;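 active = mean replicate inhibition at least 60% with every replicate also reaching 60%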;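 note: luciferase light reporting Pax8 driven TPO promoter activity; plate controls were median of neutral control wells for no effect and mitoxantrone controls for full effect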
The depositor's hits bear a star; u = inconclusive; x = not tested or not shown; ! = not confirmed by another sample.

SMILES	Shn3 inh set2	HIF-2a inh	TRPM1 prom inh	Peg3 promoter	EBV LMP1 NFkB	PAX8 inh HTS
CN(C)CCOc1ncnc2c1oc1ccccc12	-18	-16	6	8	-12	x
Cc1cccc(/C=C2/Sc3ccc(C(=O)NCCCN4CCOCC4)cc3NC2=O)c1	-10	13	-7	65*	-7	12
Cc1ccc(C)c(S(=O)(=O)N2CCN(C(=O)C3CCN(c4ncnc5sc(C)c(C)c45)CC3)CC2)c1	89*	8	30	45	29	-5
COc1ccc(-c2csc(NC(=O)c3ccccc3NS(=O)(=O)c3ccc(F)c(F)c3)n2)cc1	79	35	77*	47	u	97*
S=c1[nH]nc(-c2ccccn2)n1/N=C/c1cccc2ccccc12	9	21	9	7	-7	122*
Cc1ccc(-n2ncc3c2CC(C)(C)CC3NC(=O)CCN2CCCO2)cc1 (centres undefined)	3	7	-4	50*	x	-5
c1ccc(-c2cn3nc(-c4ccccc4)sc3n2)cc1	66	-71	7	45	9	x
CN(C)CCNC(=O)c1cccc(-c2cnc3c(NC=O)cc(-c4ccccc4F)cn23)c1	-7	-28	x	96*	x	51
CC(=O)Nc1ccc(NC(=O)c2ccc(NS(=O)(=O)c3cc(C(C)(C)C)cc(C)c3C)cc2)cc1	-3	17	1	12	1	68*
CCOC(=O)Cn1c(COc2ccccc2OC)[n+](C)c2ccccc21	13	16	x	8	x	-29
CC(=O)N1CCN(c2ccc(NC(=O)c3ccco3)cc2Cl)CC1	-33	-120	-25	-82	-39	-37
Cc1ccc(S(=O)(=O)Nc2ccc3c(c2)CC(=O)N([C@@H](C)CO)C[C@@H](C)[C@H](CN(C)CC2CC2)O3)cc1	x	x	x	x	x	-17
CCn1c2ccccc2c2cc(C3C(C#N)=C(N)Oc4n[nH]c(COC)c43)ccc21 (centres undefined)	1	19	10	89*	92*	x
CCCCCCCn1ccc(=N)cc1	85	-6	37	-26	93*	x
CC1(C)N=C(N)N=C(N)N1c1cccc(CC(=O)Nc2ccccc2)c1	3	-5	x	-6	-5	19
Cc1ccc(C23CC4CC(CC(CN)(C4)C2)C3)cc1	13	10	12	103*	-21	20
CCN(CC)c1ccc2c(Cl)c(Br)c(=O)oc2c1	98*	88*	54	104*	-4	x
NS(=O)(=O)c1ccc(N=Nc2ccc(O)c3ncccc23)cc1	78	-1	33	56*	18	60
O=C(CCS(=O)(=O)c1ccc(F)cc1)Nc1nc(-c2ccccn2)cs1	31	6	42	8	11	84*
CN1C(=O)c2cc(NC(=O)Nc3ccc(F)cc3)ccc2OC[C@H]2O[C@H](CC(=O)NC3CCC3)CC[C@H]21	x	x	x	x	x	-6
c1ccc(-c2cn3c4c(sc3n2)CCCC4)cc1	9	19	-4	53*!	50*	8
Cc1ccccc1-c1nc(CN2CCC(C(=O)NC3CCCCC3)CC2)c(C)o1	7	5	5	-18	11	14
Cc1ccc(S(=O)(=O)Nc2cccc3c2O[C@@H](CN(C)C(=O)Nc2ccc(C(F)(F)F)cc2)[C@@H](C)CN([C@H](C)CO)C3=O)cc1	x	x	x	x	x	104*
CCN1C(=O)C2(SC(NC(C)=O)=NN2C(C)=O)c2cc(C)cc(C)c21 (centres undefined)	3	11	4	19	-1	27
CCCCCCSc1cccc(-c2nc3ccc(Cl)cn3c2NCCCC)c1	-30	-32	3	-24	2	-3
SMILES	Shn3 inh set2	HIF-2a inh	TRPM1 prom inh	Peg3 promoter	EBV LMP1 NFkB	PAX8 inh HTS
CO[C@@H]1CN(C)C(=O)c2ccc(NC(C)=O)cc2OC[C@H](C)N(C(=O)C2CC2)C[C@H]1C	x	x	x	x	x	-6
CN1CCCC(CC2c3ccccc3Sc3ccccc32)C1 (centres undefined)	0	-8	-8	60*	-7	-7
OC(c1cc(C(F)(F)F)nc2c(C(F)(F)F)cccc12)C1CCCCN1 (centres undefined)	21	18	36	93*	-15	22
Cc1noc(C)c1COC(=O)[C@@H](NC(=O)c1ccccc1)C(C)C	u	5	2	1	7	69*
Nc1nc(Nc2ccccc2)nc2ccccc12	-44	-143	-33	-202	-12	-68
COC(=O)c1sc(N)c(C(=O)OC)c1COC(=O)c1c(C)noc1C	-3	19	3	23	3	-3
O=C(Nc1ccc(Cl)c(Cl)c1)Nc1nnc(CC2=CCCCC2)s1	47	10	30	24	71*	-3
Nc1nc(Sc2ccc([N+](=O)[O-])c3nonc23)c2[nH]cnc2n1	39	38	82*	67*	3	97*
Cc1nc2ccccc2c2c1CC(C(C)(Cl)Br)O2 (centres undefined)	90*	5	26	6	18	16
COc1cc(CC(=O)N(c2ccccc2)c2nc(C)cs2)cc(OC)c1OC	3	9	12	-9	52*	-20
CC1(C)N=C(N)N=C(N)N1c1ccc(OCCCOc2ccccc2)c(Cl)c1	-7	34	42	26	-5	71*
COc1ccccc1CNc1nc(NCc2cccc(OC)c2OC)c2sccc2n1	48	19	x	54*	x	58
C[C@@H]1CN([C@@H](C)CO)C(=O)c2cc(NC(=O)Nc3ccc(C(F)(F)F)cc3)ccc2O[C@@H]1CN(C)C(=O)NC1CCCCC1	x	x	x	x	x	24
CN1c2ccc(C#Cc3cccnc3)cc2[C@H]2[C@H](CCN2S(=O)(=O)c2ccccc2F)[C@@H]1CO	x	x	x	x	x	-26
Cc1ccccc1C(=O)NCCCNC(=O)c1cnccn1	4	6	4	5	-1	-1
COc1ccc(CN(C)C[C@@H]2Oc3ccc(NC(=O)NC4CCCCC4)cc3C(=O)N([C@@H](C)CO)C[C@H]2C)cc1	x	x	x	x	x	-9
COc1ccc(NC(=O)C(OC)c2ccccc2)cc1Cl (centres undefined)	-4	4	-20	2	-10	15
O=C(Nc1ccc(F)cc1)N1CCCCN2[C@@H](CO)[C@H](c3ccc(C#Cc4ccccc4)cc3)[C@@H]2C1	x	x	x	x	x	70*
